High-throughput results: PubChem BioAssay, several laboratories
NFkB transloc pot: enhances IL-1B driven NFkB nuclear translocation; hit rate 0.3% among 94,000; HUVEC IL-1B NFkB p65 nuclear translocation imaging; activation, % at 2 µM; AID 819;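 active means activation above 40%, about the mean plus 3 SD, also judged a hit on visual image review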;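 further: percent activation is computed from the nuclear over cytoplasmic p65 intensity ratio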
ERa coact pot: enhances coactivator binding to human estrogen receptor alpha. hit rate 1.3% among 86,000. coactivator binding (% of control), % at 25.6 µM. TR-FRET ERalpha-LBD/SRC-Cy5 coactivator binding, 2 h; 100 = basal binding, no effect. AID 639. P03372; in the data active means activity above about 200%;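 further: binding measured in presence of low estradiol as agonist stimulus; 0% = peptide alone without receptor and 100% = receptor with peptide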
HUVEC tox IL1B: HUVEC cytotoxicity counter-screen, IL-1B stimulated; HUVEC cell count loss, Hoechst imaging; cell count reduction, % at 2 µM; hit rate 0.41% among 94,000; AID 845;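 active means cell count reduction more than 3 SD above the screen-wide mean, cut at about 70% in these data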;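 further: normalized per plate to untreated control cells as the no-loss baseline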
ERb coact inh: blocks coactivator binding to human estrogen receptor beta; hit rate 1.3% among 86,000; TR-FRET ER-beta LBD / SRC1-Cy5 peptide binding; receptor agonist-loaded with 1 µM estradiol; AID 633; Q92731; inhibition, % at 25.6 µM;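 active means compounds whose percent inhibition of the receptor-coactivator binding signal exceeds about 50% in the single-dose screen, limit read from the data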;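 further: 0% = receptor plus peptide wells without compound and 100% = peptide-only wells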
Target sequence (Q92731 whole entry, looked up, the tested form may be a part): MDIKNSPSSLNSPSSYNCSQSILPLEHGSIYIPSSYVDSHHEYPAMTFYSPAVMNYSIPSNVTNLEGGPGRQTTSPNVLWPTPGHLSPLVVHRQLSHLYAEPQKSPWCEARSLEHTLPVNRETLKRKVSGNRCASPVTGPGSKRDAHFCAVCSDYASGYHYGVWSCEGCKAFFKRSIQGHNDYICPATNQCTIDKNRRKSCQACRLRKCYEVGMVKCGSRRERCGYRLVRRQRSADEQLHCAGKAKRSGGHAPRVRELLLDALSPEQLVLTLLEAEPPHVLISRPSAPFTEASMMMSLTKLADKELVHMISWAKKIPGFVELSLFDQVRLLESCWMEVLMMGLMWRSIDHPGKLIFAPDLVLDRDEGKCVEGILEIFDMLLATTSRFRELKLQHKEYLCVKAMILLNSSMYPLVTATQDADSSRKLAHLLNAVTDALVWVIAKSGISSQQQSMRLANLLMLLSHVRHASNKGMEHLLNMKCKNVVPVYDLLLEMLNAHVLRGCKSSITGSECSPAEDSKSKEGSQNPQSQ
NFkB transloc inh: blocks IL-1B driven NFkB nuclear translocation in HUVEC cells; HUVEC IL-1B NFkB p65 nuclear translocation imaging; AID 796; inhibition, % at 2 µM; hit rate 0.43% among 94,000;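 active means inhibition above about 30% together with a positive call from visual inspection of the well image, limit read from the data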;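 further: nuclear over cytoplasmic p65 intensity ratio measured by imaging; 0% = IL-1B stimulated DMSO wells and 100% = unstimulated DMSO wells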
ERa SRC1 inh: blocks coactivator binding to human estrogen receptor alpha; P03372; TR-FRET ER-alpha LBD / SRC-1 peptide, estradiol-bound; inhibition, % at 25.6 µM; hit rate 1.7% among 86,000; AID 629; in the data active means inhibition above about 50%;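 further: 0% = receptor plus peptide control and 100% = peptide only without receptor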
* hit, by the source's call; · = not tested or not shown; [ ] = dose if it differs, or a comment. The list is not random: actives were taken first. Their share in the collection is about 3.6%.

SMILES	NFkB transloc pot	ERa coact pot	HUVEC tox IL1B	ERb coact inh	NFkB transloc inh	ERa SRC1 inh
COC(=O)Cn1c(=NC(=O)CSC(C)=O)sc2ccccc21	·	89	·	-1	·	4
COc1ccc(NC(=O)c2cc(-c3ccc(C)o3)nc3ccccc23)cc1OC	10	77	-1	68*[fluorescence artefact?]	-10	79*[fluorescence artefact?]
CCNc1ccc(Br)cc(C(=O)/C=C/c2c(Cl)cccc2Cl)c1=O	4	95	-4	72*[fluorescence artefact?]	-4	75*[fluorescence artefact?]
COc1ccc(C2CC(=O)Nc3ccccc3S2(=O)=O)cc1OC (stereo unspecified)	·	55	·	50*	·	32
N/C(=N\OS(=O)(=O)c1ccc(Br)cc1)c1ccncc1	-35	103	-19	-5	35*	3
C1=C(c2ccc(-c3ccccc3)cc2)Nc2ncnn2C1c1ccco1 (stereo unspecified)	3	110	4	32	-3	69*[fluorescence artefact?]
Cc1ccc(S(=O)(=O)N2CCSC2)cc1C	-7	105	20	-3	7	-12
CCOC(=O)C1CCCN(C(=O)c2ccc(CS(=O)(=O)c3ccc(C)cc3)o2)C1 (stereo unspecified)	2	66	-18	55*	-2	36
O=C(NCc1ccc(F)cc1)c1noc2c1CCCC2	31	118	17	-11	-31	-9
CSc1nc2ccc3nc(NC(=O)C4COc5ccccc5O4)sc3c2s1 (stereo unspecified)	10	209*[fluorescence artefact?]	-53	12	-10	18
Cc1ccc(Cn2c(=S)[nH]c3ccc(N4CCOCC4)cc3c2=O)o1	·	67	·	52*[fluorescence artefact?]	·	26
Cc1[nH]nc2ncc(C(=O)c3cc(F)ccc3O)cc12	11	95	-3	-8	-11	2
Cc1cc(N2CCN(C(=O)c3ccco3)CC2)n2nc(C)c(-c3ccc(Cl)cc3)c2n1	·	282*	·	55*[fluorescence artefact?]	·	55*[fluorescence artefact?]
CCC(=O)N1CCN(c2cc(C)ccc2C)CC1	4	100	-35	20	-4	13
CC(=O)c1c(C)[nH]c(C(=O)COc2cc(C)ccc2C(C)C)c1C	-8	114	40	4	8	-15
Cc1nn(-c2ncc(C(F)(F)F)cc2Cl)c(=O)n1-c1cccc(Cl)c1	-8	91	-2	7	8	7
CC(C)Oc1nc(-c2ccccc2O)nc2ccccc12	6	222*[fluorescence artefact?]	8	9	-6	9
CC1N=C2c3ccccc3N=C(SCc3cc(=O)n4ccccc4n3)N2C1=O (stereo unspecified)	·	97	·	9	·	14
CN1CCN(c2ccc(NC(=O)c3cccc(OCc4ccccc4)c3)cc2)CC1	26	42	-18	62*[fluorescence artefact?]	-26	37
Cc1ccccc1-c1nc(-c2ccc(NC(=O)c3ccc(Br)o3)cc2)no1	·	265*	·	39	·	45
CCCc1cc2c(=O)c(-c3ccc4c(c3)OCCO4)c(C)oc2cc1OS(C)(=O)=O	-12	·	6	·	12	·
O=C(Cn1c(C(=O)N2CCN(C3CCCC3)CC2)cc2sccc21)c1ccccc1	-2	115	-3	-12	2	6
Cc1ccc(S(=O)(=O)C2(C(=O)Nc3cccc(F)c3)CC2)cc1	·	138	·	14	·	20
CCOc1cc(CNc2ccc3c(c2)OCCO3)cc(Br)c1OCC	-1	·	37	·	1	·
Cc1ccc(NC(=O)CSc2nnnn2-c2ccc3c(c2)OCO3)cc1C	14	330*	-17	38	-14	56*[fluorescence artefact?]
SMILES	NFkB transloc pot	ERa coact pot	HUVEC tox IL1B	ERb coact inh	NFkB transloc inh	ERa SRC1 inh
CC(NS(=O)(=O)c1ccccc1)C(=O)Nc1ccc(S(N)(=O)=O)cc1 (stereo unspecified)	-17	106	-2	-24	17	-24
CC(=O)N(Cc1ccc2c(c1)OCO2)C1CC(=O)N(CCc2ccccc2)C1=O (stereo unspecified)	-6	94	8	13	6	-1
CCOC(=O)c1c(C)[nH]c(C)c1C(=O)CSc1nc(N)cc(=O)[nH]1	-6	106	-31	-6	6	-1
CCc1c(C)nc2ncnn2c1N1CCC(C(=O)Nc2cccc(C(C)=O)c2)CC1	5	123	-29	-7	-5	4
CCOc1ccc(Nc2cc(C)nc(N3CCOCC3)n2)cc1	-10	171	20	-8	10	5
COc1ccc(C(=O)c2ccc(OC)c(OC)c2)cc1OC	1	120	9	-6	1	1
N=c1c(C(=O)NCc2ccc3c(c2)OCO3)cc2c(=O)n3ccccc3nc2n1Cc1cccnc1	·	4	·	57*	·	92*[fluorescence artefact?]
Cc1cc(C)c2nc(SCC(=O)Nc3ccc(S(=O)(=O)N4CCCC4)cc3)c(C)cc2c1	17	109	-51	0	-17	0
CN(c1ccccc1C(=O)Nc1ccc2c(c1)OCO2)S(C)(=O)=O	3	62	-96	53*[fluorescence artefact?]	-3	48
COc1ccc(CC(=O)Nc2cc(Cl)ccc2O)cc1	-6	98	-16	-20	6	-21
O=C(Nc1ccc(Cl)cn1)c1cc2ccccc2o1	1	102	-6	4	-1	-1
COC(=O)c1ccccc1NC(=O)CN1CCC(NC(=O)c2ccccc2C)CC1	-10	117	-1	-6	10	5
CCCc1cc(=O)oc2cc(OCC(=O)Nc3ccc4c(c3)OCCO4)ccc12	-9	216*[fluorescence artefact?]	0	40	9	45
Cc1cc(C)c2cc(C#N)c(NCCOC(=O)c3ccccc3C)nc2c1	-8	·	29	·	-2	·
CCOC(=O)c1cc2c(=O)n3cccc(C)c3nc2n(Cc2cccnc2)c1=N	-1	104	-21	-13	1	-13
CSc1nnc(-c2ccc(NC(=O)CCc3ccccc3)cc2)n1C	26	105	-46	-8	-26	1
CCN1C(=O)c2cccc3c(NC(=O)c4ccc5c(c4)OCCO5)ccc1c23	·	255*	·	2	·	7
Cc1cc(NCCOCCO)n2ncc(-c3ccc(Cl)cc3)c2n1	29	101	91*	-4	-29	-2
CCCc1cc(=O)[nH]c(SCC(=O)c2cc(C)n(C(C)COC)c2C)n1 (stereo unspecified)	20	114	-37	3	-20	5
O=C1SC(SCc2ccccc2)=N/C1=C\c1ccco1	-3	103	7	-13	4	-13
COc1ccc2cc3c(N)c(C(=O)NCc4ccco4)sc3nc2c1	3	70	-2	37	-3	56*[fluorescence artefact?]
CCOC(=O)c1sc(NC(=O)CSc2nc(C)cc(C)c2C#N)c(C#N)c1C	-9	267*	4	21	9	36
CCS(=O)(=O)N1CCC(C(=O)NCCCN2CCC(Cc3ccccc3)CC2)CC1	4	134	-4	-5	-4	-3
Nc1c(C(O)(C(F)(F)F)C(F)(F)F)ccc2ccccc12	2	286*[fluorescence artefact?]	-25	-1	-2	-10
